Screening results deposited in PubChem BioAssay by National Center for Advancing Translational Sciences (NCATS).
D1 antagonist = Antagonist of Human D 1 Dopamine Receptor: qHTS. D(1A) dopamine receptor (Homo sapiens), P21728. activity change, negative = inhibition, % at 10 µM. 3.2% of 360,000 active. HEK293 TREx D1 cells, calcium flux, dopamine EC80; hits give low values; in the data active means activity change below about -30%; further: on the % scale 0 is the no-effect control and ±100 the full control effect
Target sequence (P21728 whole entry, looked up): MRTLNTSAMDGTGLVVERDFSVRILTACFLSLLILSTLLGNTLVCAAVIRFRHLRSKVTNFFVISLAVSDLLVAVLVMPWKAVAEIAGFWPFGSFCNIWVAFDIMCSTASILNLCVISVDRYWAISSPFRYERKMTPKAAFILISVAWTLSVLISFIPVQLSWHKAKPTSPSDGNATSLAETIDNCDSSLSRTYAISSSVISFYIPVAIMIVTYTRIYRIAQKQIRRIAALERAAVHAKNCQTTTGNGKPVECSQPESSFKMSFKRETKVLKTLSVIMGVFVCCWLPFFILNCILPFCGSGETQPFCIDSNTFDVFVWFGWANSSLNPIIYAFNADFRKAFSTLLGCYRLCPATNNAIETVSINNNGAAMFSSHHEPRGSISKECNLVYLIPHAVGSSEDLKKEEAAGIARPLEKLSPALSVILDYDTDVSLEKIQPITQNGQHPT
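Tetracycline-induced HEK293 T-REx cells with force-coupled D1 receptor were loaded with a no-wash calcium dye. Compound was added after a 10 s baseline and read kinetically for 180 s; EC80 dopamine was then added and calcium flux followed another 180 s.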
D1 potentiator = Potentiators of Human D1 Dopamine Receptor: qHTS | HEK293 TREx D1 cells, calcium flux, dopamine EC20 potentiation | potentiation, % at 10 µM | AID 504651, 2011 | D(1A) dopamine receptor (Homo sapiens), P21728 | 0.036% of 360,000 active; in the data active means potentiation above about 30%; further: 0% is about no effect
TRHR PAM = qHTS for Small Molecule Agonists and Allosteric Enhancers of Human TRH Receptor: Primary Screen for Enhancers; enhancement, % at 2 µM; Thyrotropin-releasing hormone receptor (Homo sapiens), P34981; 0.66% of 360,000 active; TRHR cells, fluo-8 calcium fluorescence, EC20 TRH enhancement; in the data active means enhancement above about 30%; further: 0% is about no effect
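Enhancer read-out: after compound pinning and an initial kinetic agonist-mode read, an EC20 of TRH (10 nM final) was injected and fluo-8 calcium signal (Ex 480/Em 530) followed at 1 s/cycle for 100 cycles in TRHR-expressing cells.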
D1 ag = Allosteric Agonists of the Human D1 Dopamine Receptor: qHTS. activation, % at 2 µM. 1% of 360,000 active. AID 504660, 2011. D(1A) dopamine receptor (Homo sapiens), P21728. HEK293 T-REx D1 cells, calcium flux, agonist mode; further: 0% is about no effect
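Inducible HEK293 T-REx D1 cells, force-coupled to calcium signalling, were plated at 4000 cells/well with tetracycline and held overnight at 30 C. After no-wash calcium dye loading, compound-evoked calcium rise over 180 s flagged agonists.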
TRHR agonist = qHTS for Small Molecule Agonists and Allosteric Enhancers of Human TRH Receptor: Primary Screen for Agonists. activation, % at 2 µM. TRHR cells, calcium flux fluo-8, FDSS agonist mode. 0.18% of 360,000 active; further: 0% is about no effect
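TRHR-expressing cells, plated overnight in medium with 10% serum, were loaded with fluo-8 calcium dye at room temperature. After a 10 s baseline, library compound was pin-added and calcium release was recorded kinetically (ex 480/em 530) as agonist response.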
* hit, by the source's call; . = not tested or not shown. Only some compounds are listed: those with a hit (about 4.6% of all), similar ones and a draw of the others. Unless noted, no stated cut-off is given here; in the data, active means activation above about 30%; inactive means the rest.

SMILES	D1 antagonist	D1 potentiator	TRHR PAM	D1 ag	TRHR agonist
O=C1C(=O)N(Cc2cccnc2)C(c2cccc(F)c2)/C1=C(/O)c1ccc2c(c1)OCO2 (stereo not given)	-62*	-10	-4	2	2
O=C(CCNS(=O)(=O)c1cccs1)NCc1ccccc1	-3	-5	7	1	0
COCc1cc(C)nc(SCc2ccc(Cl)cc2)c1C#N	-32*	-3	3	36*	-1
Cc1nn(-c2ccccc2)c(C)c1/C=C/C(=O)OCC(=O)Nc1ccc(S(N)(=O)=O)cc1	-32*	.	4	8	0
O=C(CCc1c[nH]c2ccccc12)Nc1ccc(S(=O)(=O)Nc2ncccn2)cc1	-1	17	9	4	1
CC(C)NC[C@@H](O)c1ccc(O)c(O)c1	-32*	5	10	0	0
CC(C)CNC(=O)c1ccccc1NC(=O)c1ccc(CSc2ccccc2)cc1	1	-9	9	32*	3
CC(C)(C)C(=O)NC1CC2CCCC(C1)N2C(=O)Nc1ccccc1Cl (stereo not given)	-7	3	9	3	0
CCCCn1nnc(NC(=O)c2cc3ccccc3o2)n1	-36*	6	4	2	2
COc1cc(OC)c2c(-c3ccccc3)cc(=O)oc2c1C(CC(=O)N1CCCC1)c1ccc2c(c1)OCO2 (stereo not given)	-36*	-8	-2	12	0
Cc1ccc(-c2nn(-c3ccccc3)cc2C(=O)NCC2CCCO2)cc1 (stereo not given)	-19	-4	-6	2	0
Cc1cc(C)cc(OCC(=O)OCCN2C(=O)c3ccccc3C2=O)c1	-7	14	39*	3	0
O=C(O)CCCN1C(=O)/C(=C\c2ccc(-c3nc4ccccc4s3)o2)SC1=S	80	6	-5	35*	7
O=C(O)c1cccc(N/N=C(\N=Nc2ccccc2)c2ccccc2)c1	-9	-8	-4	3	0
Cc1cc(Nc2cccc(Cl)n2)n(-c2ccccc2)n1	4	0	6	2	-1
CCCOc1cccc(C(=O)N/N=C/c2coc3ccccc3c2=O)c1	-16	-3	4	1	0
CC(C)C(=O)C1=Cc2cccc([N+](=O)[O-])c2OC1N1CCOCC1 (stereo not given)	-36*	-1	5	0	2
Cc1ccc(N2CCN(C(=O)CCc3nc4ccccc4[nH]3)CC2)c(C)c1	-35*	2	-13	6	0
CN1CCC(N(C)CC(O)c2ccccc2)CC1 (stereo not given)	10	-3	-1	0	1
COc1ccc2sc(N(Cc3cccnc3)C(=O)CCc3ccccc3)nc2c1	.	-2	12	34*	-1
COc1ccc(C2CC(c3ccccc3)=NN2C(=O)COC(=O)c2cccnc2Cl)cc1 (stereo not given)	-12	-5	2	8	-1
Cc1ccc(NS(=O)(=O)c2cc(C(=O)N(C)C)ccc2C)cc1C	-37*	4	17	0	0
O=C(CN1CCOCC1)Nc1ccc(Cl)c(Cl)c1	-1	0	-1	3	2
COc1ccc(S(=O)(=O)N2CCN(C(=O)Nc3ccccc3OC)CC2)cc1	-37*	9	-4	3	0
CCCCN1C(=O)c2ccc(C(=O)Nc3ccc(C)c(S(=O)(=O)N(C)C)c3)cc2C1=O	-28	-9	-7	7	1
SMILES	D1 antagonist	D1 potentiator	TRHR PAM	D1 ag	TRHR agonist
CS(=O)(=O)Nc1ccccc1C(=O)NC1CC2CCC1C2 (stereo not given)	-6	-2	0	3	0
Cc1ccc2ncc3c(-c4ccc(F)cc4)nn(CC(=O)Nc4ccccc4C)c3c2c1	-13	-5	0	7	1
Cc1nc2cc(NC(=O)N3CC4(C)CC3CC(C)(C)C4)ccc2n1C (stereo not given)	2	-4	7	2	0
O=C(NCc1ccc2c(c1)OCO2)C1CCN(S(=O)(=O)c2ccc(F)cc2)CC1	-17	-2	-5	11	-1
CC(C)Sc1nc2c(c(=O)[nH]c(=O)n2C)n1Cc1ccccc1	19	-8	4	0	-1
COc1ccc(C(=O)N/N=C/c2cccnc2)cc1	-5	6	-2	5	1
CCCCOc1ccc(/C(O)=C2/C(=O)C(=O)N(CCCOC)C2c2ccncc2)cc1C (stereo not given)	-38*	-4	-2	1	0
CCc1c(C)c2ccc(OCC(=O)OC)cc2oc1=O	6	-4	-2	5	0
CC1CCN(C(=O)CCC(=O)Nc2nnc(C3CCCCC3)s2)CC1	-11	0	10	5	0
COc1ccc(CNC(=O)C(C)n2nc(C)n3c(cc4occc43)c2=O)cc1 (stereo not given)	-20	-3	-6	0	-1
NC(=O)COc1cccc2cccnc12	-79*	-10	-23	0	0
Cc1csc(N/N=C/c2ccc([N+](=O)[O-])cc2)n1	-35*	-1	-2	7	2
COc1ccc(S(=O)(=O)N2CCCOC2CNC(=O)C(=O)NCc2ccco2)cc1C (stereo not given)	-12	4	3	1	-1
c1ccc(-c2nc3ccccc3[nH]2)cc1	3	2	13	0	0
Cn1nnc2cc(C(=O)NC(C)(C)C)ccc21	-3	-4	2	1	0
CCO/C=N/c1c(C#N)c(CC#N)nn1-c1ccccc1	-33*	-6	-1	3	0
CC(=O)c1ccc(N2CCN(C(=O)c3nn(Cc4ccccc4)c(=O)c4ccccc34)CC2)cc1	-45*	-7	1	3	0
Cc1ccc(NC(=O)CSc2[nH]c(=O)ncc2C)cc1	-6	1	1	2	1
CC(=O)c1ccc(Nc2cc(C)nc3ccc(C)cc23)cc1	2	-5	-2	2	-2
COc1ccc(-c2csc(NC(=O)c3cccc(S(=O)(=O)N4CCN(C)CC4)c3)n2)cc1	-48*	-9	4	19	0
O=C(NCc1ccc(Cl)cc1)C1CCC(CNc2c(N3CCOCC3)c(=O)c2=O)CC1 (stereo not given)	-1	-7	2	2	0
